The record followed here is ChEMBL document CHEMBL4888484, “Replenishing the malaria drug discovery pipeline: Screening and hit evaluation of the MMV Hit Generation Library 1 (HGL1) against asexual blood stage Plasmodium falciparum ,using a nano luciferase reporter read-out” (2022).

In general, % Inhibition refers to the drop in the measured response relative to a control, in per cent.

Hit rate of the full screen: of about 150,000 compounds, about 540 (0.36%) showed an effect of 50% or more. The entries come from a sample that favours strong results as a whole.

The assay concerns Plasmodium falciparum. Put plainly: Primary screen in NF54 nanoGlo assay, in single point, at 2uM, 72h; a lower Z score goes with more inhibition. The class given is functional, Erythrocyte. The conditions noted are these: timepoint 72 hour.
For the compound `COc1ccc(N2CCN(Cc3ccc(-c4ccccc4)cc3)CC2)cc1`, the “% Inhibition” value was 5% and the Z score was -1.

`COC(=O)c1cn(Cc2cccnc2)cc2c(O)nnc1-2`: the “% Inhibition” value is recorded as 0% and the Z score is recorded as -0.02.

In the case of `O=C(O)c1cc(NS(=O)(=O)c2cc(F)ccc2F)ccc1N1CCCCCC1`, the “% Inhibition” value was -4% and the Z score was found to be 0.67.

Take `COc1ccc(OC)c2c(/C=C/c3c[nH]c4ccccc34)ccnc12`: the “% Inhibition” value came to -8% and the Z score is recorded as 0.9.

On to `CN(Cc1cccnc1)C(=O)c1csc(NC(=O)c2ccc(Cl)cc2Cl)n1`, for which the “% Inhibition” value is given as -12% and the Z score is 1.69.

Turning to `C[C@@]1(NC(=O)CCc2nc(C3CCCC3)no2)CC=CCC1`, the “% Inhibition” value is on record as -10% and the Z score came out at 1.9.

`CCN1CCN([C@H]2CCN(c3cc(Cl)ccc3C#N)C2)CC1`: the “% Inhibition” value is -9% and the Z score amounted to 1.34.

As to `O=S1(=O)CCC(CNC2CCc3ccc(F)cc32)C1` (configuration not stated), the “% Inhibition” value came to -8% and the Z score is 1.29.

In the case of `COc1ccc(-c2nn3c(N4CCCCCC4)cc(C)nc3c2C)cc1OC`, the “% Inhibition” value is given as -8% and the Z score was 1.59.

As to `CCCCCc1nc([C@H](C)N2CCN(C)CC2)n(-c2cc(C)ccn2)n1`, the “% Inhibition” value is listed as -3% and the Z score is listed as 0.42.

Regarding `c1ccc(-c2nc(NC3CCCC3)c3oc(-c4ccccc4)nc3n2)cc1`, the “% Inhibition” value is on record as -7% and the Z score is listed as 0.89.

As to `CCc1nc(C)cc(N(C)CCn2nc(C)cc2C)n1`, the “% Inhibition” value is listed as -18% and the Z score was 1.72.

For `Cc1ccc([C@H]2C(=O)N(C3CCC(C)CC3)CC(=O)N2C2CCCCCCC2)cc1` (some centres not stated), the “% Inhibition” value was determined as -6% and the Z score was 0.82.

For `Nc1nnnn1CC(=O)N[C@H]1CC(=O)Nc2ccccc21`, the “% Inhibition” value is listed as 10% and the Z score was -1.71.

In the case of `Oc1nc(-c2cccnc2)sc1-c1ccccc1`, the “% Inhibition” value is given as -2% and the Z score is given as 0.32.

Regarding `COc1ccc(-c2cc(OC(F)(F)F)ccc2O)nn1`, the “% Inhibition” value is given as -8% and the Z score worked out at 1.53.

In the case of `CCOc1cccc(-c2ccc3nc(-c4cccc(OC)c4)c(CCC(=O)NCCN4CCCC4)n3c2)c1`, the “% Inhibition” value came to 59% and the Z score is -11.14.

Turning to `Cc1ccc(-c2nccn3cc(C(=O)N4CCCCC4)nc23)cc1`, the “% Inhibition” value is given as -2% and the Z score was 0.32.

As for `Cc1noc(C)c1CN1C[C@@H]2Oc3cc(F)ccc3C(=O)N(C)[C@@H]2C1`, the “% Inhibition” value came out at 91% and the Z score was -10.61.

Turning to `CC1CCCN(C(=O)C2CCC2)C1CN` (configuration not stated), the “% Inhibition” value came to -3% and the Z score was 0.43.

In the case of `Cc1noc2ncnc(N3CCCC[C@H]3c3nccs3)c12`, the “% Inhibition” value was -7% and the Z score came to 0.7.

In the case of `CC(C)c1cc(=O)[nH]c(-n2nc(C3CC3)cc2NC(=O)c2ccc(F)c(F)c2)n1`, the “% Inhibition” value is reported as 5% and the Z score is given as -0.72.

With `COc1ccc(C(=O)CN2C=CCC=C2c2nc(-c3ccc(Cl)cc3)cs2)cc1`, the “% Inhibition” value worked out at 75% and the Z score is given as -6.73.

For `O=C(NCCN1CCCCC1)c1n[nH]c2c1CCc1ccccc1-2`, the “% Inhibition” value came to 52% and the Z score is on record as -0.47.

As for `O=C1C2CCCCN2C(=O)N1CC(O)COc1ccc(F)cc1` (configuration not stated), the “% Inhibition” value is listed as -5% and the Z score is recorded as 0.77.

On to `N[C@H]1CCOc2ccc(Br)cc2C1=O`, for which the “% Inhibition” value is recorded as -8% and the Z score was 1.05.

As for `Cc1cc(C)c(C(=O)N2C[C@H](F)C[C@H]2C(N)=O)o1`, the “% Inhibition” value amounted to 1% and the Z score was -0.13.

In the case of `CCOCC1CCN(CCc2ccc3c(c2)CCO3)CC1`, the “% Inhibition” value is reported as -4% and the Z score was 0.71.

In the case of `c1ccc(-c2nc3c(c(N4Cc5ccccc5C4)n2)CCNC3)nc1`, the “% Inhibition” value came out at -4% and the Z score amounted to 0.52.

As to `O=C(Nc1nc2c(s1)CN(S(=O)(=O)c1c(F)cccc1F)CC2)c1ccco1`, the “% Inhibition” value is given as -5% and the Z score was 0.7.

For `CC1(C)CN(Cc2nnc(C3CC3)o2)CCN1Cc1ccccc1`, the “% Inhibition” value is recorded as -3% and the Z score is recorded as 0.43.

For the compound `Cn1cnnc1N1CCN(C(=O)NC[C@]2(C)C[C@H]2c2ccccc2)CC1`, the “% Inhibition” value was found to be -9% and the Z score is on record as 1.79.

Turning to `O=S(=O)(CCC1Cc2ccccc2C1)N1CCC[C@@](O)(C(F)(F)F)CC1`, the “% Inhibition” value is reported as 34% and the Z score is recorded as -3.86.

Consider `O=C(NCCN1CCC(CO)CC1)N1CC(Oc2ccccc2F)C1`, for which the “% Inhibition” value is -17% and the Z score turned out to be 1.55.

In the case of `c1cc(N2CC[C@]3(CCOC3)C2)c2sccc2n1`, the “% Inhibition” value is on record as -10% and the Z score is reported as 1.52.

In the case of `COc1ccc(F)cc1S(=O)(=O)N1CC2(C[C@H](CC(=O)NCC3CC3)CO2)C1`, the “% Inhibition” value is recorded as -2% and the Z score was found to be 0.34.

Consider `Cc1nn(C)c(Cl)c1NC(=O)OCc1ccc(F)cc1`, for which the “% Inhibition” value amounted to 54% and the Z score is -1.24.

As for `COc1cccc(NC(=O)Cn2c(C)ccc(NS(=O)(=O)c3ccc(C)cc3)c2=O)c1`, the “% Inhibition” value is recorded as 74% and the Z score is recorded as -9.85.

In the case of `CCCCNC(=O)N1CC[C@H](c2ccn[nH]2)C1`, the “% Inhibition” value is -16% and the Z score came to 1.68.

On to `Cc1nc(CC(=O)NC[C@H](O)COc2ccc(F)cc2)cs1`, for which the “% Inhibition” value is reported as -3% and the Z score was determined as 0.65.

For the compound `Cc1cc(-c2c(C)sc(C)c2S(=O)(=O)N2CCOCC2)on1`, the “% Inhibition” value is -8% and the Z score is 1.45.

As for `CCc1cc(C(=O)N2CC[C@@]3(CCCN(Cc4cccc(OC)c4)C3)C2)on1`, the “% Inhibition” value worked out at -5% and the Z score is 0.79.

For `O=C(c1cnnn1-c1cccc(F)c1)N1CCCC12CCC2`, the “% Inhibition” value is recorded as -1% and the Z score worked out at 0.15.

Take `CC(NCC(O)COc1ccc2c(c1)OCO2)c1ccccc1` (configuration not stated): the “% Inhibition” value is reported as -9% and the Z score was determined as 1.69.

As to `COc1ccc(-c2nnc(-c3nc(NCc4ccc5c(c4)OCO5)c4ccccc4n3)o2)cc1`, the “% Inhibition” value came out at -7% and the Z score is reported as 1.27.

For the compound `Cc1ccc(N(C)C(C)C)c(C(=O)NC[C@H]2CCC3(CCOCC3)O2)c1`, the “% Inhibition” value was -1% and the Z score worked out at 0.19.

As to `COc1ccc([C@@H]2C=C(c3ccc(Cl)cc3)N=C3NC(N4C(=O)c5ccccc5C4=O)=NN32)cc1`, the “% Inhibition” value was -6% and the Z score was determined as 0.61.

As to `COc1ccc(-c2nn(-c3ccccc3F)cc2CN2CCOCC2)cc1`, the “% Inhibition” value is -19% and the Z score is 3.28.

Turning to `COc1ccc(C[C@@H]2C3=C(CCCC3)CCN2C(=O)c2cc(C)on2)cc1`, the “% Inhibition” value is reported as -5% and the Z score is recorded as 0.97.

In the case of `Clc1ccc(-c2nnc(-c3ccco3)c3nocc23)cc1`, the “% Inhibition” value is on record as 3% and the Z score is -0.41.

Take `CCc1nnc([C@@H]2CCCN2C(=O)NCc2ccc(F)cc2)[nH]1`: the “% Inhibition” value is recorded as -5% and the Z score was 0.68.

For `O=C(Nc1ccnn1C1CCC1)c1ccc(-c2cn[nH]c2)cn1`, the “% Inhibition” value was -10% and the Z score was 1.42.

In the case of `COc1ccccc1Cn1cnc2c1c(=O)n(C1CCCCC1)c(=O)n2-c1ccccc1Cl`, the “% Inhibition” value came to 69% and the Z score is given as -6.45.

On to `COc1ccc(CC(=N)Nc2cc3cc(OC)c(OC)cc3c(Cc3ccc(OC)c(OC)c3)n2)cc1OC`, for which the “% Inhibition” value amounted to 85% and the Z score was -9.78.

Consider `CCOCCC1CCN(C(=O)c2cccc(-n3cccn3)n2)CC1`, for which the “% Inhibition” value was -15% and the Z score is reported as 1.43.

Consider `CN(C)CCN(Cc1ccsc1)C(=O)c1cc2cc(F)ccc2[nH]1`, for which the “% Inhibition” value amounted to -5% and the Z score is 0.68.
